# Results taken from PubChem BioAssay AID902 (National Center for Advancing Translational Sciences (NCATS), 2007).
# Several values for one entry are separate records, joined by “and”; a condition that tells them apart may be missing. Identical values can stand only once. Among all 130,000 compounds or so, about 1,900 (1.5%) were called active. A call without a number means that no potency is given here. Roughly 5% stayed inconclusive and do not appear here. This excerpt belongs to a sample that is enriched for actives. A number with no mark means an inactive call. Calls follow the shape of the dose curve; as a rule, active = well fitted cell-killing curve with a large enough effect; inconclusive = small, poorly fitted or top-dose-only effect; inactive = no such curve, though single readings can be large or run the other way.
# Assay: qHTS Screen for Compounds that Selectively Target Cancer Cells with p53 Mutations: Cytotoxicity of p53ts Cells at the Nonpermissive Temperature; also: nearly all actives have a fitted effect of over 55% in size
# Conditions: H1299-p53A138V viability at 39C, ATP luminescence, 24 h; series mostly up to 46.1 µM
# Potency is read from the fitted curve at half-maximal effect.
Compound,Potency,"activity change, negative = cell killing"
Cc1ccc(OCC(=O)Nc2ccc(-c3nnc(-c4ccco4)o3)cc2)cc1,inactive,–
Cc1cccc(N2CCN(c3ccc(C(=O)O)cc3NC(=O)c3ccccc3F)CC2C)c1 (centres undefined),inactive,–
CCCN(CCC)CCNC(=O)Cn1cnc2sc(C)c(S(=O)(=O)N3CCC(C)CC3)c2c1=O,inactive,–
CCC1CCCCN1S(=O)(=O)c1ccc(NC(=O)c2cc(=O)c3ccccc3o2)cc1 (centres undefined),inactive,–
CNC(=O)CN1C(=O)c2cccnc2Sc2ccccc21,inactive,–
O=C(Nc1cccnc1)c1noc2c1CCCCC2,12.6 µM (active),–
O=C(CN1CCCCCC1)N1c2ccccc2Sc2ccc(C(F)(F)F)cc21,inactive,–
Cc1nn2c(=O)cc(COC(=O)c3cccc(NC(=O)COc4ccccc4Cl)c3)nc2s1,12.6 µM (active),–
CCOc1ccc(CNC(=O)C2CCCN(S(=O)(=O)N(CC)c3ccc(OCC)cc3)C2)cc1 (centres undefined),inactive,–
CCCCCn1c(=O)[nH]c2cc(C(=O)Nc3ccc(F)cc3)ccc2c1=O,inactive,–
CCS(=O)(=O)N1CCc2cc(C(=O)NCc3ccc(C)cc3)ccc21,inactive,–
Cc1ccccc1CSCCNC(=O)C1CCN(S(=O)(=O)Cc2ccccc2)CC1,inactive,–
Cc1ccc(Cl)cc1NC(=O)CSc1nc2ccccc2nc1Cc1ccccc1,inactive,–
CCOc1ccc(-c2cc3nc(C4CCN(C(=O)OC(C)(C)C)CC4)c(C(=O)Nc4cccc(CC)c4)cn3n2)cc1,inactive,–
Cc1ccc(C(=O)Nc2ccc3[nH]c(=O)c(=O)[nH]c3c2)cc1,inactive,–
CC(=O)N1CCCc2cc(S(=O)(=O)N3CCC(C(=O)NCc4ccc(F)cc4)CC3)ccc21,inactive,–
CCN(C(=O)Cn1cnc2sc(C)c(S(=O)(=O)N3CCN(c4ncccn4)CC3)c2c1=O)c1ccccc1F,inactive,–
Cc1cccc(Cn2c(SCc3ccc(C(=O)N4CCC(C)CC4)cc3)nc3ccncc32)c1,inactive,–
O=C(CN1CCN(Cc2ccc(Cl)cc2)C1=O)NCc1ccc(F)cc1,inactive,–
Cc1ccc2nc(CC(=O)c3ccc4ccccc4c3)c(=O)[nH]c2c1,–,2.32% [at 9.22 µM]
CCOc1cccc(NC(=O)CSc2ncc(-c3ccc(Cl)cc3)[nH]2)c1,20 µM (active),–

Compound,Potency,"activity change, negative = cell killing"
CCOc1ccc(NC(=O)Nc2cc(C)on2)cc1,inactive,–
Cc1oc2ccc(O)c(CN3CCCCC3)c2c1C(=O)Nc1cccc(C(F)(F)F)c1,12.6 µM (active),–
Cc1cccc(-n2ncc3c(N4CCc5ccccc54)ncnc32)c1,inactive,–
O=C(CN1CCN(C2CCCCC2)CC1)Nc1ccccc1N1CCCCC1,15.8 µM (active),–
CCCCC(C(=O)OCC(=O)c1ccc(OC)cc1)N1C(=O)c2ccccc2C1=O (centres undefined),inactive,–
Cc1ccccc1-c1nc(CS(=O)(=O)CC(=O)NC(C)c2ccccc2)c(C)o1 (centres undefined),inactive,–
Cc1c(Cl)cccc1NC(=O)c1noc2c1CCCC2,inactive,–
Cc1cc(F)ccc1NS(=O)(=O)c1ccc(-n2cccn2)cc1,inactive,–
COc1ccccc1-c1cc(C(F)(F)F)nc(S(=O)(=O)CCCC(=O)Nc2ccc(F)cc2F)n1,inactive,–
CCOc1ccc(/C(O)=C2/C(=O)C(=O)N(Cc3cccnc3)C2c2ccc(N(C)C)cc2)c(C)c1 (centres undefined),inactive,–
COc1ccc(-c2noc(CSc3nnc(-c4ccccc4)n3-c3ccc(F)cc3)n2)c(OC)c1,inactive,–
O=C(NCc1ccccc1)c1cc(-c2cccc(Cl)c2)on1,inactive,–
COc1ccccc1C(=O)Nc1c(C(=O)Nc2ccc(C)cc2)oc2ccccc12,inactive,–
Cc1cc(/C=N/n2cnnc2)c(C)n1-c1cccc(C(=O)O)c1,inactive,–
c1c2c(cc3sc(N4CCCCC4)nc13)OCCO2,2 µM (active),–
CCN(CCCCOC(=O)c1ccc(OC)c(OC)c1)C(C)Cc1ccc(OC)cc1 (centres undefined),inactive,–
CCc1ccc2oc(-c3ccc(N)cc3)nc2c1,10 µM (active),–
Cc1ccc(CNC(=O)c2ccc(CS(=O)Cc3cccc(Cl)c3)o2)cc1 (centres undefined),inactive,–
Cc1cccc(N2CCN(C(=O)c3oc(=O)c4ccccc4c3-c3ccccc3)CC2)c1C,inactive,–
Cc1oc(C)c2c(=O)cc(-c3ccc4c(c3)OCO4)cc(OC(=O)c3ccc(Cl)cc3)c12,inactive,–
COc1ccc(CNC(=O)c2ccc3c(O)c(S(=O)(=O)c4ccccc4)c(=O)[nH]c3c2)cc1,inactive,–

Compound,Potency,"activity change, negative = cell killing"
COc1ccc(Cl)cc1NC(=O)CCC(=O)c1ccc(C)cc1,inactive,–
COc1ccc(/C=C/NC(=O)Cc2ccc(OC)c(OC)c2)cc1,–,-6.46% [at 9.22 µM] and 8.2% [at 9.22 µM]
Cc1ccc(C)c(N2CCN(CCCNC(=O)Nc3ccc(Cl)cc3)CC2)c1,10 µM (active),–
COc1ccc(Cn2c(C(=O)O)c(CNCCc3cccs3)c3ccc(OC)cc32)cc1,inactive,–
Cc1oc2ccc(O)c(CN3CCOCC3)c2c1C(=O)Nc1cccc(Cl)c1C,inactive,–
O=C(O)c1ccc(NC(=O)c2cccs2)cc1,inactive,–
O=C(Nc1cccc(NC(=O)c2ccco2)c1)c1cnccn1,inactive,–
O=C(CN1CCCCC1)N1c2ccccc2Sc2ccc(C(F)(F)F)cc21,inactive,–
Cc1ccc(O)c(NC(=O)CCS(=O)(=O)c2nc(-c3ccc4c(c3)OCO4)cc(C(F)(F)F)n2)c1,3.16 µM (active),–
COc1ccc(C(=O)Nc2onc3c2CCCC3)cc1,10 µM (active),–
O=C(CN1C(=O)C2C3CCC(C3)C2C1=O)Oc1ccc2ccccc2c1 (centres undefined),inactive,–
CCOc1ccc(C(=O)Nc2ccncc2)cc1,inactive,–
CCOC(=O)c1cccc(NC(=O)C(Cc2ccccc2)NS(=O)(=O)c2cccc3nsnc23)c1 (centres undefined),inactive,–
CCCCN(CCCNC(=O)c1cc(Nc2ccccc2OC)nc2ccccc12)c1ccccc1,inactive,–
Cc1ccc2c(c1)N(C(=O)CCC(=O)NCc1ccccc1F)CC(C)O2 (centres undefined),inactive,–
COc1c2c(cc3occ(-c4ccc5c(c4)OCO5)c(=O)c13)OC(C)(C)C=C2,10 µM (active),–
Cc1cccc(-c2nc(SCC(=O)Nc3cc(C)on3)c3c(=O)n(C)c(=O)n(C)c3n2)c1,inactive,–
Cc1ccc(N2CCN(C(=O)CCc3c(C)nc4c(c3C)c(=O)n(C)c(=O)n4C)CC2)c(C)c1,inactive,–
CCCc1[nH]nc2c1C(c1ccc(Br)s1)C(C#N)=C(N)O2 (centres undefined),inactive,–
COc1cccc(-n2cc(C(=O)NCc3cccc(Cl)c3)c3ccccc3c2=O)c1,inactive,–
Fc1ccc(C(Nc2ccc(Cl)c(C(F)(F)F)c2)c2nnc(-c3ccccc3)o2)cc1 (centres undefined),inactive,–

Compound,Potency,"activity change, negative = cell killing"
C=CCN(CC=C)C(=O)CN1C(=O)c2ccccc2C1=O,inactive,–
CCC(=O)N1c2ccc(S(=O)(=O)CCC(=O)N3CCN(c4ccccc4)CC3)cc2CC1C (centres undefined),inactive,–
Cc1cc(C)c2c(n1)nn1c(N3CCOCC3)cc(C)nc21,inactive,–
O=C(CC(c1cccs1)N1Cc2ccccc2C1=O)Nc1ccc(F)c(F)c1 (centres undefined),inactive,–
COc1ccc(CCN(C)CCN2C(=O)c3ccccc3C2=O)cc1OC,inactive,–
Cc1ccnc(NC(=O)c2ccc(NC(=O)c3ccco3)cc2)c1,inactive,–
CCOC(=O)c1c(S(=O)(=O)N2CCC(C(=O)NCc3ccccc3OC)CC2)c(C)n(C)c1C,inactive,–
Cc1cc(C(=O)COC(=O)CCCN2C(=O)c3ccccc3C2=O)c(C)n1C,inactive,–
CSc1nn(Cc2cccc(C)c2)c(N)c1S(=O)(=O)c1ccccc1,inactive,–
Cc1nc2ccccc2n1C(=O)N1CCOCC1,inactive,–
O=C(Nc1nc2c(s1)CCCC2)c1ccccc1F,10 µM (active),–
Cc1ccsc1C(=O)OCC(=O)c1cc(C)n(CC2CCCO2)c1C (centres undefined),7.94 µM (active),–
COc1cccc(C(=O)N(Cc2cccc(Cl)c2)Cc2ccco2)c1,inactive,–
Fc1ccc2nc(N3CCCCC3)sc2c1,inactive,–
CC1(C)N=C(SCc2ccccc2Cl)c2ccccc2N1,inactive,–
CCCc1nnc(NC(=O)c2cc(OC)cc(OC)c2)s1,inactive,–
Oc1c(C(c2ccccn2)N2CCOCC2)ccc2cccnc12 (centres undefined),12.6 µM (active),–
COc1ccccc1-n1nnnc1S(=O)(=O)Cc1ccc(Cl)cc1,6.31 µM (active),–
Cc1ccccc1NC(=O)CNc1ccccc1N1CCCCC1,inactive,–
CC1=C(C(=O)N2CCN(c3cccc(C(F)(F)F)c3)CC2)C2(CCCCC2)OC1=O,inactive,–
N#C/C(=C(/O)COC(=O)COc1ccc(Cl)cc1)c1nc2ccccc2[nH]1,20 µM (active),–
